Source: PubChem (National Center for Advancing Translational Sciences (NCATS))
ELG1 genotoxic: genotoxicity induction in ELG1-luciferase HEK293T cells; HEK293T ELG1-luciferase reporter, luminescence, 16 h; Potency, µM (titrated, usually from 46 µM), usual class: activators; actives 1.3% (n = 330,000); also: nearly all actives have a fitted effect of over 60% in size
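Quantitative HTS format in 1536-well plates. HEK293T ELG1-luciferase reporter cells receive test compound and are incubated 16 hr at 37 °C, 5% CO2; ONE-Glo added, 30 min room temperature, then luminescence read.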
FLuc modulator: counter-screen for miR-21 project: firefly luciferase inhibitors or activators | P08659 | purified FLuc, Km substrates, luminescence inhibition | Potency, µM (top dose mostly 57.5 µM), most hits filed as inhibitors | actives 6.9% (n = 360,000) | AID 588342; also: nearly all actives have a fitted effect of over 55% in size
Target sequence (P08659 whole entry, looked up): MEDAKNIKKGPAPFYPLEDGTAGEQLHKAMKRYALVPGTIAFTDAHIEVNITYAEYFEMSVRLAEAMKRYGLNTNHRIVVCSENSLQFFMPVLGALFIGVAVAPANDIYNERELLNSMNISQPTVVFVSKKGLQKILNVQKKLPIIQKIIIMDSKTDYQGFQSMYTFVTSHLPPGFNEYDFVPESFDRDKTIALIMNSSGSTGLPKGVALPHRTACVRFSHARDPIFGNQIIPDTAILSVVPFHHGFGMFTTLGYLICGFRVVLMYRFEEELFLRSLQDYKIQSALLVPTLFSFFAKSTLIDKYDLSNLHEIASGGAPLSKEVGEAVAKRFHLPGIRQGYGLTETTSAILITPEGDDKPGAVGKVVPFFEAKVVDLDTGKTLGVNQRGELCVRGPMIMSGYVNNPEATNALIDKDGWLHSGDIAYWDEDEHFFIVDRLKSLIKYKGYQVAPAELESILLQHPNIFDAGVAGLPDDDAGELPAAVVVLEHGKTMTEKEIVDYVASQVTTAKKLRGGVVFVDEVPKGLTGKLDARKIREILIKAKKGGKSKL
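Biochemical qHTS of compounds, final roughly 60 µM downward over six points, against 10 nM purified firefly luciferase using Km concentrations of substrates (10 uM D-luciferin, 10 uM ATP) in Tris acetate pH 7.5 buffer; luminescence output.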
Rab9 prom act: activates the Rab9 promoter; Huh7 Rab9 promoter-luciferase reporter, luminescence, 24 h; Potency, µM (highest dose often 9.22 µM), most hits filed as activators; actives 2.8% (n = 320,000); also: nearly all actives have a fitted effect of over 60% in size
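Luminescence from Amplite-detected luciferase (10 minutes, ambient) reports Rab9 promoter activation. Before that, stable Rab9-luciferase Huh7 cells (1500/well, reduced-serum OP-MEM I plus 10% FBS) were exposed to compound for 24 hours at 37C.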
ELG1 DNA repair: blocks ELG1-dependent DNA repair in HEK293T cells. HEK293T ELG1-luciferase reporter, luminescence, 16 h; DNA damage induced by 5-fluorouridine. Potency, µM (top dose mostly 46.1 µM), usual class: inhibitors. actives 2.3% (n = 330,000); also: nearly all actives have a fitted effect of over 55% in size
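Quantitative HTS, concentration-response format. 2,000 cells/well co-treated with 5-fluorouridine and compound, 16 hr in 5% CO2 at 37 °C; ONE-Glo luminescence read after 30 min.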
SMN2 splice enh: enhancers of SMN2 splice variant expression; HEK293 SMN2-luciferase splicing reporter, luminescence, 30-36 h; Potency, µM (doses to about 46.1 µM), usual class: activators; actives 2.8% (n = 210,000); AID 1458; also: nearly all actives have a fitted effect of over 55% in size
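HEK293 cells carry an SMN2 minigene-luciferase reporter in which exon 7 inclusion puts luciferase in frame. Cells were seeded at 2000 cells/well, attached for 10-12 hours, then exposed to compounds for 30-36 hours at 37C before ONE-Glo luminescence.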
NPC1 promoter act: activates the NPC1 promoter; Huh7 NPC1 promoter luciferase reporter, 24 h; Potency, µM (series often up to 9.22 µM), most hits filed as activators; actives 2.4% (n = 320,000); AID 485313; also: nearly all actives have a fitted effect of over 60% in size
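NPC1 promoter–luciferase Huh7 cells; 24 h compound; luminescence.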
Hits are given with their value; 0 = inactive; ? = inconclusive; - = no result given; ! = repeats disagree; [ ] = remark or other dose. Only some compounds are listed: those with a hit (about 9.2% of all), similar ones and a draw of the others. Calls follow the shape of the dose curve; as a rule, active = well fitted curve in the direction sought with a large enough effect; inconclusive = small, poorly fitted or top-dose-only effect, or another doubt; inactive = no such curve, though single readings can be large; an effect the other way counts as inactive or inconclusive.

SMILES	ELG1 genotoxic	FLuc modulator	Rab9 prom act	ELG1 DNA repair	SMN2 splice enh	NPC1 promoter act
CN1CCc2c(sc(NC(=O)C3COc4ccccc4O3)c2C(N)=O)C1 (configuration not stated)	23.1µM	0	?	?	-	?
O=C(CN1CCN(S(=O)(=O)c2ccccc2)CC1)Nc1ccc(Cl)c(Cl)c1	0	0	0	?	0	0
COC(=O)Cc1c(C)c2ccc(OCc3nn[nH]n3)c(C)c2oc1=O	0	?	0	0	0	0
CCc1nc(SCC(=O)N2CC(=O)Nc3ccccc32)c2c(C)c(C)sc2n1	0	0	0	23µM	0	0
O=C(OCC(=O)N1CCOCC1)c1ccc2ccccc2c1O	?	17µM	4µM	?	-	3.2µM
CCOc1ccc(NC(=O)CCC(=O)Nc2nnc(CC)s2)cc1	0	0	0	0	-	0
CCN(CC(=O)Nc1ccc(OC)cc1)C(=O)c1ccc(N2C(=O)CCC2=O)cc1	0	0	0	0	-	0
Cc1cccc2cc(CN(CCCO)C(=O)Nc3ccccc3Cl)c(=O)[nH]c12	0	0[2.3 µM]	0	?	0	0
Cc1nn(-c2ccccc2)c(N2CCCC2)c1/C=N/NC(=O)c1ccccc1O	0	0	0	0	0	0
O=C(c1ccco1)N1CCC2(CCCN(C(c3ccccc3)c3ccccc3)C2)CC1	-	-	-	-	0	-
COc1ccccc1N1CCN(/N=C/c2ccccc2C(=O)O)CC1	0	19µM	0	0	-	0
O=C(C1CCCN(S(=O)(=O)c2cccc3nsnc23)C1)N1CCN(c2ccccc2F)CC1 (configuration not stated)	-	0	-	-	0	-
Cc1ccccc1-c1nc2cc(NC(=O)C3CC3)ccc2o1	4.6µM	1.7µM	0.5µM	?	-	0.45µM
CC(C)C(=O)Nc1cccc(NC(=S)NC(=O)c2cccs2)c1	0	0	2.8µM	?	-	2.8µM
COC(=O)c1ccc(OC(=O)c2ccco2)cc1	0	?	0	0	0	0
CC1CCN(S(=O)(=O)c2ccc3c(ccc(=O)n3CC(=O)NCc3ccccc3Cl)c2)CC1	-	0	-	-	-	-
CCn1c(CSc2nnc(-c3ccc4c(c3)OCO4)o2)nc2cc(S(=O)(=O)N(C)C)ccc21	0	?	0	14.6µM	0	0
Cc1cccc(C(=O)NN2S(=O)(=O)c3ccccc3S2(=O)=O)c1	0	0	0	0	0	0
Cc1ccc2c(COC(=O)c3ccccc3Br)cc(=O)oc2c1	15µM	2.7µM	0	?	-	?
CCOC(=O)c1cccc(NC(=O)Nc2ccc(OCC)cc2)c1	0	2.69µM	2.82µM	?	10µM	1.78µM
CC1CC1C(=O)OCC(=O)NCc1ccccc1Cl (configuration not stated)	0	0	0	0	0	0
O=C1NC[C@@H](c2ccccc2)OC(=O)[C@@H](Cc2ccc(F)cc2)CC/C=C/C[C@H]1CC(=O)N(CCO)Cc1ccccc1	0	-	-	13µM	-	-
Cc1nc(-n2nc(C)c(Cc3ccccc3Cl)c2C)sc1C(=O)Nc1ccccc1F	-	0	-	-	-	-
Cc1ccc(CNC(=O)c2cc(-c3ccc(C)c(C)c3)nc3ccccc23)cc1	-	0	-	-	-	-
COc1ccc(C(=O)N2CCN(C(=O)C3COc4ccccc4O3)CC2)cc1OC (configuration not stated)	0	0	0	0	-	0
SMILES	ELG1 genotoxic	FLuc modulator	Rab9 prom act	ELG1 DNA repair	SMN2 splice enh	NPC1 promoter act
COCCNC(=O)c1ccc(Cl)c(S(=O)(=O)Nc2cccc(C)c2C)c1	0	0	0	0	-	0
COc1ccc(-c2cc(C(F)(F)F)nc(SCC(=O)N3CCOCC3)n2)cc1OC	0	0	0	8.2µM	0	0
Cc1ccc(NC(=O)c2nnn(-c3ccc4c(c3)OCCO4)c2N)cc1	?	11µM	5.6µM	?	-	2.2µM
COc1ccccc1OCC(=O)Nc1ncc(C)s1	?	2.39µM	1.78µM	?	-	1.58µM
COc1ccc(C(=O)Nc2ccc(N3CCCCC3)cc2)cc1Br	0	?	?	?	?	0
COc1cccc(OC)c1Cn1nnc2c(=O)[nH]c(C3CCN(C(=O)c4ccccc4)CC3)nc21	-	0	-	-	0	-
Cc1ccc(Nc2nc(-c3ccccc3)c(CC(=O)O)s2)cc1	?	13µM	0	?	0	0
O=C(CN1C(=O)NC2(CCCCC2)C1=O)NCCc1ccc(Cl)cc1Cl	0	-	-	0	-	-
CN(Cc1ccccc1)C(=O)c1ccc(NC(=O)Cc2cccc(NC(=O)C3CCCN(C(=O)C4CCC4)C3)c2)cc1 (configuration not stated)	0	0	0	?	-	0
Cc1ccc(C(=O)Nc2cccc(C(=O)N3CCOCC3)c2)cc1	?	9.5µM	2µM	?	?	4µM
COC(=O)c1cc(NC(=O)CN(c2cccc(OC)c2)S(=O)(=O)c2ccccc2)ccc1Cl	0	0	0	?	-	0
CN1CCCC1CCNc1ccc2oc3ccccc3c(=O)c2c1 (configuration not stated)	?	4.78µM	0	?	-	0
CC1CCCN(S(=O)(=O)c2cnc[nH]2)C1 (configuration not stated)	0	0	0	0	-	0
CCCc1nn(C)c(C(=O)Nc2ccc3ccccc3c2)c1Cl	?	11µM	?	?	14µM	?
COc1ccc(CNc2ncnc3c2cnn3-c2ccc(Cl)cc2)cc1	-	0	-	-	-	-
N#C/C(=C/c1ccc(Sc2nc3ccccc3[nH]2)o1)c1cccc(Br)c1	0	0	0	?	0	0
C=CCOc1cccc(CNc2cccc(C(=O)O)c2)c1	0	9.53µM	?	?	-	?
CC(C)(C)Nc1cccccc1=O	0	0	0	0	-	0
O=C(O)/C=C/c1ccc2ccccc2n1	0	0	0	0	0	0
CCOc1ccc(N(CC(=O)NC2CCCCC2)C(=O)CCC(=O)Nc2cc(C)ccn2)cc1	0	0	0	0	-	0
COc1cccc(NC(=O)c2cccc(N3C(=O)C4CCC(C)CC4C3=O)c2)c1 (configuration not stated)	0	0	0	0	-	0
COc1ccc(C(=O)Oc2cccc(Nc3ncnc4ccccc34)c2)cc1OC	0	?	0	16µM	0	0
CC(C)c1ccc(/C=C/C(=O)NC2=NCCS2)cc1	?	1.3µM	0.32µM	?	1.8µM	0.32µM
O=S(=O)(Nc1ccc2nc(-c3ccc(Br)o3)[nH]c2c1)c1ccccc1	0	15µM	2.8µM	?	0	2.8µM
COc1cc(C=C(c2nc3ccccc3s2)c2nc3ccccc3s2)ccc1O	0	?	0	?	0	0
CCOC(=O)C1=C(O)/C(=C/c2ccccn2)SC1=Nc1ccc(Cl)cc1	0	0	0	20.6µM	0	0
CCN1C(=O)CC(N2CCN(c3ccc(C(=O)c4ccncc4)cc3)CC2)C1=O (configuration not stated)	0	0	0	14.6µM	0	0
